# Assay results taken from PubChem BioAssay AID431 (Sanford-Burnham Center for Chemical Genomics, 2006).
# Out of some 63,000 compounds screened, about 1,100 (1.7%) were called active. Many of the other results were omitted from the sample, so actives are more common in it than they were. Entries with a potency or affinity are not part of this list. A number with no mark means an inactive call.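 Rule for the calls: active = compounds whose percent cytotoxicity in the single-dose primary screen, scaled between solvent and toxic-drug controls, exceeds 50; inactive = the rest.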
# Assay: cytotoxicity in KRAS-transformed pancreatic duct cells, primary screen, cell-based, fluorescence, HTS (AID 431);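 note: 0% = DMSO solvent wells and 100% = doxorubicin-treated wells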
# Conditions: HPDE-C7K KRASV12 cells, Alamar Blue viability, 48 h; at 10 µM; hits give high values
row,Structure (SMILES),cytotoxicity
1,Oc1ccc(CN2CCN(Cc3ccccc3)CC2)c2cccnc12,6.1%
2,O=C(COC(=O)c1cccc(S(=O)(=O)N2CCc3ccccc32)c1)NC1CCS(=O)(=O)C1 (stereo unspecified),23.6%
3,CCc1nc(SCc2ccccn2)c2c(=O)n(C)c(=O)n(C)c2n1,-2.5%
4,Cc1ccc(-c2nnn(CC(=O)N(Cc3cccs3)C(C(=O)NC(C)(C)C)c3ccco3)n2)o1 (stereo unspecified),-2.9%
5,CCN(CC)c1ccc(NC(=O)c2cccc(OC)c2)c(C)c1,55.4% (active)
6,CC(C)CC(=O)N1CCN(S(=O)(=O)c2ccc(F)cc2)CC1,0.4%
7,O=C(Nc1ccccc1C(=O)N1CCOCC1)c1ccco1,3.4%
8,CCC(NC(=O)Nc1nccs1)(C(F)(F)F)C(F)(F)F,-11.8%
9,Cc1cc(C(=O)OCC(=O)N2CC(C)CC(C)C2)c(C)o1 (stereo unspecified),-1%
10,C[C@]12CC[C@@H]3c4ccc(OC(=O)c5ccccc5)cc4CC[C@H]3[C@@H]1CC[C@@H]2O,54.4% (active)
11,CC(=O)c1c(C)[nH]c(C(=O)N2CCc3ccccc32)c1C,10.3%
12,CC(C)(C)OC(=O)N1CCC(c2c(C(=O)O)cnn2-c2ccccc2Cl)CC1,1%
13,O=C(Nc1ccccn1)c1ccc2ccccc2n1,-3.6%
14,Cc1ccc(C2CC(=O)c3cnc(N4CCN(c5ccccc5)CC4)nc3C2)cc1 (stereo unspecified),17.2%
15,O=C(Nc1ccccc1-c1nc2ccccc2s1)c1ccco1,7.5%
16,Cc1ccc(-c2nc3cc(C)ccc3o2)cc1,8.8%
17,CC1(C(=O)O)CC(C)(C(=O)O)CC(C)(C(=O)O)C1 (stereo unspecified),-1.4%
18,O=S(=O)(c1ccc(S(=O)(=O)N2CCCC2)cc1)N1CCCCCC1,-15%
19,CCOC(=O)N1CCN(C(=O)c2c(O)c3cccc4c3n(c2=O)CC4)CC1,-3%
20,CCOc1ccccc1CN1CCN(S(C)(=O)=O)CC1,-4.6%
21,O=C(CSc1nc2ccccc2c(=O)n1Cc1ccco1)NCc1ccccc1,58.5% (active)

row,Structure (SMILES),cytotoxicity
1,COc1ccc(-c2nc(N)nc(C)c2Oc2ccccc2Br)c(O)c1,92.6% (active)
2,O=C(NCc1ccco1)c1cnc2n(c1=O)CCS2,8.6%
3,CCN(CC)CCCN1C(=O)c2oc3ccccc3c(=O)c2C1c1cccc(OC)c1OC (stereo unspecified),-9.4%
4,COC(=O)CSc1nc(-c2cccs2)ccc1C#N,12.6%
5,Cc1csc(NC(=O)C2CCN(C(=O)CSc3nnc(C)n3Cc3ccccc3)CC2)n1,-14%
6,CCS(=O)(=O)N1CCN(c2ccccc2F)CC1,-12.1%
7,CC(=O)N(CCc1ccccc1C)Cc1cc2cc3c(cc2[nH]c1=O)OCO3,53.3% (active)
8,CCN(CC)c1ccc(NC(=O)c2c(OC)cccc2OC)c(C)c1,-0.6%
9,CCN1CCN(Cc2cc(=O)oc3ccc(Cl)cc23)CC1,-11%
10,CN(CCc1ccccn1)C(=O)CCNC(=O)Cn1cnc2ccccc2c1=O,-9.4%
11,Cc1ccccc1Cn1ccc(NC(=O)c2cnn3c(C(F)(F)F)cc(-c4ccco4)nc23)n1,42.2%
12,COc1ccc(C2=Nn3c(nnc3-c3ccccn3)SC2)cc1OC,-4.6%
13,COc1ccc(C(=O)n2cnc(N)n2)cc1,6.1%
14,COc1ccc(-c2oc3ncnc(NCCCN4CCOCC4)c3c2-c2ccc(OC)cc2)cc1,107% (active)
15,CCCCNS(=O)(=O)c1ccc2nc(SCC(=O)c3ccc(C#N)cc3)[nH]c2c1,10.9%
16,O=C(COc1cc(Cl)ccc1Cl)Nc1nnc(CC(=O)N2CCOCC2)s1,-20%
17,Cc1ccc(CNc2ccc3c(c2)OCO3)c(C)c1,64.8% (active)
18,Cc1cccc(-n2ncc3c(NC4CCCCC4)ncnc32)c1,11.8%
19,Cc1cc(C)c(C#N)c(Nc2ccc3c(c2)OCCO3)n1,11.2%
20,COc1ccc(CCN2C(=O)c3[nH]nc(-c4ccccc4O)c3C2c2cccc(O)c2)cc1OC (stereo unspecified),63.4% (active)
21,CCOC(=O)N1CCN(C(=O)C2COc3ccccc3O2)CC1 (stereo unspecified),11.8%

row,Structure (SMILES),cytotoxicity
1,COc1ccc(-c2cnc(N)nc2-c2ccc(OC)cc2O)cc1,-1.3%
2,Cc1cc(NC(=O)CN2CCN(c3ncccn3)CC2)no1,-2.6%
3,O=C(O)CCN1Cc2ccccc2C1=O,-5.5%
4,CN(C)c1ccc(NC(=O)CN2CCC(C(=O)c3ccc(F)cc3)CC2)cc1,10.1%
5,CCOC(=O)c1ccc(Oc2nc(SC)nc(N(C)C)n2)cc1,-21.1%
6,CCC(Sc1nc2cc3c(cc2c(=O)n1Cc1ccco1)OCO3)C(=O)Nc1ccccc1OC (stereo unspecified),-11.9%
7,COC(=O)c1ccc2[nH]c(C)cc(=O)c2c1,-3.5%
8,CN1CCN(C(=O)CSc2nc(-c3cccs3)ccc2C#N)CC1,15.2%
9,O=c1oc2cc(O)ccc2c2c1CCCC2,30.5%
10,CCOC(=O)Nc1ccc2c(c1)Sc1ccccc1N2C(=O)CCN1CCOCC1,1.2%
11,CC1CC(C)CN(S(=O)(=O)c2ccc(C(=O)Nc3nnc(-c4cccs4)o3)cc2)C1 (stereo unspecified),56.6% (active)
12,CSc1nc(SCC(=O)NCc2ccco2)c2c3c(sc2n1)COC(C)(C)C3,50.1% (active)
13,S=c1[nH]nc(Cc2c[nH]c3ccccc23)o1,1.2%
14,COc1ccc(Nc2cc(C)nc(-n3nc(C)cc3C)n2)cc1,79.2% (active)
15,OC1CCCN(Cc2cccc3ccccc23)C1 (stereo unspecified),9.5%
16,Cc1cc(C)n(S(=O)(=O)Cc2ccccc2)n1,-3.7%
17,CN1CCN(S(=O)(=O)c2ccc(NC(=O)Nc3cccc(Cl)c3)cc2)CC1,53% (active)
18,Cc1ccc2nc(-c3ccccn3)cc(C(=O)N3CCN(c4ncccn4)CC3)c2c1,13.2%
19,Cn1nc(-c2ccc(Cl)cc2)c2cc(C(=O)N3CCOCC3)sc21,8.6%
